Bioassay records as filed in PubChem.
Only some compounds are listed: those with a hit (about 3.1% of all), similar ones and a draw of the others.
mTORC1 inh = reduces mTORC1 signaling in Tsc2 and p53 null MEF cells; Tsc2-/- p53-/- MEF, phospho-rpS6 immunofluorescence/PI, 24 h; Potency, µM (doses to about 38.3 µM), inactives show at the top dose activity change, negative = inhibition, actives largely listed as inhibitors; actives 0.78% (n = 44,000); AID 493208;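 further: plate controls were DMSO for no effect and rapamycin for full effect; nearly all actives have a fitted effect of over 50% in size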
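Readout is phospho-S6 Alexa 488 signal normalized to PI per well, reported as % active cells with thresholds set from rapamycin (7.5 nM) and DMSO controls. Cells: Tsc2-/-, p53-/- MEFs, 24 hrs compound at 37 C; PI cell number serves as viability.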
p53null 32C kill = kills p53 null cells at the permissive temperature; H1299-neo p53 null cells, ATP luminescence, 24 h, 32C; Potency, µM (doses to about 46.1 µM), without a hit: at the top dose activity change, negative = cytotoxicity, actives largely listed as cytotoxic; actives 0.62% (n = 55,000); AID 903;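 further: 0% = DMSO only and -100% = full killing by 100 µM tamoxifen; nearly all actives have a fitted effect of over 55% in size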
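Cytotoxicity: H1299-neo (no p53), 32C, 24 h treatment. Concentrations up to 46 uM. Readout cellular ATP, luminescence. Normalization to DMSO basal and tamoxifen 100 uM maximal kill.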
S16 viability = toxic to S16 Pmp22-F2sN Schwann cells. Potency, µM (series often up to 57.5 µM), for inactives: at the top dose activity change, negative = cytotoxicity, hits mostly cytotoxic. S16 Pmp22-F2sN Schwann cells viability, CellTiter-Glo, 24 h. actives 0.48% (n = 43,000). AID 1508642; further: nearly all actives have a fitted effect of over 65% in size
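Luminescence from CellTiter-Glo, read by CCD camera after a 15 min room-temperature incubation, served as the viability signal. Reporter Schwann cells (S16 Pmp22-F2sN) had been treated with pin-transferred compounds for 24 h at 37C.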
PMP22 txn prim = modulates PMP22 transcription in S16 Schwann cells | AID 1508649 | actives 2% (n = 43,000) | S16 Pmp22-F2sN Schwann cells (luciferase reporters placed in the Pmp22 gene), FLuc/NLuc coincidence luminescence, 24 h | Potency, µM (highest dose often 57.5 µM), inactives show top-dose activity change, negative = inhibition, hits mostly inhibitors; active means clear falling dose curves in both reporters; inconclusive means both reporters move, but less clearly or upward; inactive means either reporter flat; the % is the NLuc reporter signal
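qHTS, 1536-well. Cells seeded, compounds added by pin tool, 24 h 37C. Nano-Glo reagent 1 (lysis/FLuc), 10 min RT, read; Stop&Glo, 10 min RT, read NLuc.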
p53null 39C tox = kills p53 null cells at the nonpermissive temperature; H1299 p53-null (neo) cells, 39C, ATPlite viability, 24 h; Potency, µM (series often up to 46.1 µM), for the others: at the highest dose activity, negative = cell killing, usual class: cytotoxic; actives 0.97% (n = 55,000); AID 904;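 further: 0% = DMSO only and -100% = full killing by 100 µM tamoxifen; nearly all actives have a fitted effect of over 50% in size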
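ATP-luminescence viability readout (ATPlite, 20 min RT) after 24 hr compound treatment at 39C of H1299-neo or H1299-p53A138V cells; titration up to 46 uM; normalized to DMSO and 100 uM tamoxifen; Hill-fit AC50.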
SKOV3 invasion = inhibitors of ovarian cancer cell adhesion and invasion in omental model; Potency, µM (series often up to 45.8 µM), inactives show top-dose activity change, negative = inhibition, hits mostly inhibitors; AID 1963576; actives 0.1% (n = 46,000); SKOV3ip1-GFP adhesion/invasion on 3D omental model, fluorescence;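 further: plate controls were DMSO wells for no effect and tomatine positive control wells for full effect; nearly all actives have a fitted effect of over 65% in size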
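A 3D layer of primary human omental fibroblasts, mesothelial cells, fibronectin and collagen I, grown 48 hr, received SKOV3ip1-GFP cells in serum-free medium plus compounds at 0.36-46 umol/L. After 2 hr RT and 16 hr 37 C, fixed adherent GFP cells were counted; normalized to DMSO and tomatine.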
Numbers without * were called inactive; i = inactive; ? = inconclusive; . = not tested or not shown. Unless noted, the call rests on the fitted dose curve; in most records, active means well fitted curve in the direction sought with a large enough effect; inconclusive means small, poorly fitted or top-dose-only effect, or another doubt; inactive means no such curve, though single readings can be large; an effect the other way counts as inactive or inconclusive. Unless noted, on the % scale 0 is the no-effect control and ±100 the full control effect; potency means the concentration at half of the fitted maximal effect.

SMILES	mTORC1 inh	p53null 32C kill	S16 viability	PMP22 txn prim	p53null 39C tox	SKOV3 invasion
CC(=O)Nc1cccc(-c2csc(Nc3ccc(C)cn3)n2)c1	.	11µM*	.	.	.	.
O=C(NCCc1ccccc1)c1c[nH]c2ccc(S(=O)(=O)Nc3ccc(F)cc3F)cc2c1=O	6%	15%	2%	-34%	2%	-5%
CCN1C(=O)C(O)(c2c[nH]c3ccccc23)c2cc(Br)ccc21 (configuration not stated)	7%	22%	-6%	?	-27%	2%
Cc1ccc(OC(=O)c2cc(-c3ccc4c(c3)OCCO4)on2)c(C)c1	-1%	20µM*	2%	11%	32µM*	-11%
CCS(=O)(=O)c1ncc(Cl)c(C(=O)NCc2ccc(OC)cc2)n1	3.7µM*	?	2.8µM*	6.5µM*	35%	?
Oc1ccccc1-c1nc(/C=C/c2ccccc2Cl)no1	-5%	10µM*	-2%	?	10µM*	-14%
Cc1ccc(S(=O)(=O)c2nc(-c3ccc(F)cc3)oc2SCC(N)=O)cc1	.	3%	.	.	4%	.
Nc1ccc2oc(-c3ccccc3Br)nc2c1	-2%	?	-2%	?	13µM*	3%
Cn1cc(S(=O)(=O)CC(=O)Nc2ccc3c(c2)OCCO3)c2ccccc21	.	?	.	.	28µM*	.
CN(C)c1ccc(C(=O)NCCCCCCC(=O)NO)cc1	.	.	.	.	.	16%
COc1ccc(-c2ccc3ncc4c(c3c2)n(-c2ccc(N3CCNCC3)c(C(F)(F)F)c2)c(=O)n4C)cn1	.	.	.	.	.	9.3µM*
Cc1ccccc1Nc1nn2c(=O)c3ccc(C(=O)NCc4ccccc4)cc3nc2s1	4%	-15%	-7%	?	23%	i
COc1ccc(NC(=O)c2ccc3c(SCC(=O)O)c4c(nc3c2)CCCC4)cc1OC	0%	-16%	?	-67%	-10%	-15%
CCCN1CCN(c2ncnc3sc(C(=O)Nc4c(C)cc(C)cc4C)c(C)c23)CC1	11%	15%	25µM*	?	-8%	81%
O=C(Nc1ccc2nc(-c3ccco3)[nH]c2c1)c1cccs1	.	7.1µM*	.	.	10µM*	.
Cc1cc(Nc2cccc(C(F)(F)F)c2)nc2ccc(NC(=O)c3cncc(Br)c3)cc12	-28%	-3%	?	?	-20%	i
C#CCn1c(/C=C/c2ccc(Cl)cc2)nc2ccccc21	1%	3.2µM*	?	3%	4µM*	-4%
O=C(NCCc1ccccc1Cl)c1ccc2c(c1)nc1n2CCOC1	-10%	10µM*	26%	-6%	5µM*	5%
CCOC(=O)Cn1c(=O)c2c(nc(N3CCOCC3)n2Cc2ccccc2)n(C)c1=O	9.3µM*	-1%	6%	-83%	-19%	i
O=C(Cn1c(-c2cccs2)cc2ccccc21)NCCCN1CCN(c2ccccc2F)CC1	-4%	-2%	?	?	-5%	?
C[C@@H](O[C@H]1OCCN(Cc2n[nH]c(=O)[nH]2)[C@@H]1c1ccc(F)cc1)c1cc(C(F)(F)F)cc(C(F)(F)F)c1	.	.	.	.	.	-12%
CCCN1C(C(=O)c2ccccc2)=C(OC(=O)COc2ccc(C)cc2)c2ccccc2S1(=O)=O	3%	-18%	-27%	?	32µM*	i
COC(=O)NCC(c1cccnc1)N1CCN(c2ccccc2)CC1 (configuration not stated)	.	-2%	.	.	-1%	.
COc1ccc(Nc2c3c(nc4nncn24)CCC3)cc1Cl	-13%	12%	-18%	?	-13%	-13%
Cc1cccc(CS(=O)(=O)c2ncc(Cl)c(C(=O)NCc3ccccc3)n2)c1	18µM*	19%	20µM*	?	?	-12%
SMILES	mTORC1 inh	p53null 32C kill	S16 viability	PMP22 txn prim	p53null 39C tox	SKOV3 invasion
CN(C)CCOc1cc(-c2cn[nH]c2)ccc1NC(=O)C1COc2ccccc2O1 (configuration not stated)	.	.	.	.	.	17%
CC(C)CCNC(=O)c1cccc(Nc2nc3ccccc3n3nnnc23)c1	?	-23%	20µM*	9.5µM*	?	?
O=C(Nc1ccc(C(=O)N2CCCCC2)cc1)c1nsc2ccccc12	1%	4µM*	?	-14%	4µM*	3%
CCOC(=O)COc1ccc(/C=C(\C#N)c2nc3ccc(C)cc3[nH]2)cc1OC	-6%	?	8.9µM*	8.9µM*	?	-7%
COC(=O)N1CCN(Cc2cccc(NC(=O)Nc3ccc(C)nc3)c2F)CC1	.	.	.	.	.	5%
Cc1cc2c(n1-c1ccc(C(=O)NCCc3ccc(Cl)cc3)cc1)CCCC2	-25%	-6%	-2%	?	-14%	-2%
CC(C)CS(=O)(=O)c1oc(-c2ccc(F)cc2)nc1S(=O)(=O)c1ccccc1	0.74µM*	?	4.5µM*	?	3.2µM*	?
O=S(=O)(N=Cc1c(O)ccc2ccccc12)c1cccs1	.	.	.	.	.	23%
Cc1cccc(C)c1OCCCn1c(CCNC(=O)C2CCCCC2)nc2ccccc21	-1%	-4%	-24%	?	16µM*	11%
O=c1cc(CN2CCOCC2)occ1OCCCCCSc1ccnc2cc(C(F)(F)F)ccc12	.	.	.	.	.	-1%
COc1cc(-c2nc3cnccn3c2Nc2ccc(C(C)C)cc2)ccc1O	15µM*	?	?	?	16µM*	-22%
Cc1ccc(S(=O)(=O)c2nc(-c3cccs3)oc2SCC(=O)Nc2cc(C)cc(C)c2)cc1	21µM*	-28%	1%	?	?	?
O=C(NCc1cccs1)c1ccc(Cn2c(SCc3ccccc3)nc3cccnc32)cc1	-1%	?	6%	-23%	?	-22%
COc1ccc(N2CCN(C(=O)C3CCCN(S(=O)(=O)c4ccc5c(c4)oc(=O)n5C)C3)CC2)cc1 (configuration not stated)	-1%	-5%	-5%	?	-12%	8%
CCc1c(C)sc2c1CCN(Cc1cccc(F)c1)C2c1ccccc1 (configuration not stated)	7%	30%	10µM*	?	?	21%
CCOc1ccn(-c2ccc(F)cc2)c(=O)c1C(=O)Nc1ccc(Oc2ccnc(N)c2Cl)c(F)c1	.	.	.	.	.	7%
Oc1ccccc1CNc1cnc2ccccc2c1	.	-4%	.	.	-13%	.
CCOC(=O)c1c(NC(=O)c2ccc(S(=O)(=O)N(CCOC)CCOC)cc2)sc2c1CC(C)(C)NC2(C)C	12µM*	-4%	?	-32%	5%	?
